Screening data (PubChem)
This is a sample that favours compounds with a hit; in the whole collection about 4.5% have one here.
GAA850 FXN act – activators of GAA850 frataxin (FXN) promoter; HEK293 lucGAA850 FXN promoter luciferase reporter, 24 h; percent of 10 µM SAHA response; activation, % at 6 µM; 0.56% of 360,000 active;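 active = activation above the average of all compounds screened plus 3 SD, cutoff fixed separately per campaign, cut at about 7.5% in these data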;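 also: 0% = DMSO wells and 100% = 10 µM SAHA wells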
hcDAF-12 act – activators of H. contortus DAF-12 nuclear receptor | HEK293 hcDAF-12 lit1-tk-luc reporter, luminescence; 0% DMSO, 100% Δ7-dafachronic acid | activation, % at 6.8 µM | 1.4% of 370,000 active | AID 652067;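 active = activation above the mean of all tested compounds plus 3 SD, cut at about 5.5% in these data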;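 also: 100% = response to 3 µM Δ7-dafachronic acid high control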
DAX1 inh-1 – DAX1 (NR0B1) inhibition, primary screen. HEK293T StAR-luciferase reporter, SF-1/DAX-1 repression relief. inhibition, % at 6.8 µM. 1.1% of 370,000 active. AID 652010;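 active = inhibition above the mean over all tested compounds plus 3 SD, cut at about 3.6% in these data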;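 also: 0% = DAX-1 cells with DMSO and 100% = cells lacking DAX-1 with DMSO; higher inhibition means more luminescence from relief of DAX-1 repression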
DAX1 inh-2 – inhibitors of human orphan nuclear receptor DAX1 (NR0B1); HEK293 Gal4-DAX1 luciferase reporter, luminescence; inhibition, % at 6.75 µM; 0.99% of 340,000 active;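 active = inhibition above the mean over all tested compounds plus 3 SD, cut at about 4.2% in these data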;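 also: 0% = DAX1-transfected cells with DMSO and 100% = empty-vector control cells with DMSO; inhibition shows as a rise in luminescence from relieved DAX1 repression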
ssDAF12 agonist – activators of S. stercoralis DAF-12 nuclear receptor; activation, % at 6.8 µM; 1% of 370,000 active; HEK293 ssDAF-12/GRIP1 lit1-tk-luc reporter, luminescence; % of 3 µM dafachronic acid response;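 active = activation above the mean over all tested compounds plus 3 SD, cut at about 0.9% in these data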;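 also: 0% = DMSO-only wells and 100% = 3 µM delta7-dafachronic acid wells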
hgDAF-12 ag – activates the H. glycines DAF-12 receptor ligand-binding domain; AID 687014; HEK293 GAL4-hgDAF12 UAS-luciferase reporter, agonist luminescence; normalized to butyrate control; activation, % at 6.8 µM; 1.8% of 370,000 active;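 active = activation above a cutoff set at the mean of all screened compounds plus 3 SD, cut at about 10% in these data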;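 also: 0% = DMSO wells and 100% = sodium butyrate wells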
hgDAF12 conf – hgDAF-12 agonism, confirmation assay; HEK293 GAL4-hgDAF12 luciferase reporter, agonist mode; percent of butyrate response; activation, % at 6.8 µM; shares compounds with hgDAF-12 ag; 80% of 3,300 active;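 active = mean activation over triplicate wells above the hit cutoff derived from the earlier primary screen, cut at about 11% in these data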;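 also: 0% = DMSO low control and 100% = 2 mM sodium butyrate high control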
LXR ag 2 – activates human LXR-beta, counter-screen for DAF-12 agonists | AID 743051 | 3,300 tested, under 10 active | activation, % at 6.8 µM | HEK293 Gal4-LXR luciferase reporter, 24 h | shares compounds with hgDAF-12 ag;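 active = mean activation of the triplicate above a set limit carried over from the primary screen, none filed active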
Target sequence (P55055 whole entry, looked up, the tested form may be a part): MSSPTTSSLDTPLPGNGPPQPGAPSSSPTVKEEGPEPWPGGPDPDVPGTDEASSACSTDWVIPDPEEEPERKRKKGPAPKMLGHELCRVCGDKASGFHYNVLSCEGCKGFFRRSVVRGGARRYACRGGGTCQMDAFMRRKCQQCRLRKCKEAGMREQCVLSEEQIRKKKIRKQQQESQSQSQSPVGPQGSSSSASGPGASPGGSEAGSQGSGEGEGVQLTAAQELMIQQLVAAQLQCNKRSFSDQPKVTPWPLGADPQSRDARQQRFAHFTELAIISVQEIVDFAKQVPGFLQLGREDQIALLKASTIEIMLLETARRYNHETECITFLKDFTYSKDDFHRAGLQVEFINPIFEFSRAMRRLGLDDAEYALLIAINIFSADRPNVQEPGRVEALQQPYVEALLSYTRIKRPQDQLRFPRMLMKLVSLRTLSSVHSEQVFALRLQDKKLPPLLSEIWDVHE
The depositor's hits bear a star; . = no result shown.

SMILES	GAA850 FXN act	hcDAF-12 act	DAX1 inh-1	DAX1 inh-2	ssDAF12 agonist	hgDAF-12 ag	hgDAF12 conf	LXR ag 2
Cc1ccc(C(=O)NCCCc2ccccc2)c(Cl)c1	2	6.5*	2	5.1*	0	15*	11*	0
O=C(O)CCc1ncc(C(F)(F)F)cc1Cl	2	-2	0	0	-1	-1	.	.
Cc1ccc(/C=C/C(=O)c2ccc(N3CCOCC3)cc2)s1	4	2	0	0	-1	14*	9	1
CCOC(=O)c1ccc2nc(NC(C)=O)sc2c1	1	2	2	2	-1	14*	13*	1
COc1ccc(CCNC(=O)c2ccc(CN3CCOCC3)cc2)cc1	2	-2	0	0	-2	1	.	.
O=C(NC1CCCCC1)N(c1ccccc1)c1nnc(-c2cccc([N+](=O)[O-])c2)s1	6	4	2	3	0	7	.	.
O=S(c1ccccc1O)S(=O)c1ccccc1O (stereo not given)	0	2	0	1	-2	5	.	.
N#Cc1c(SCC(=O)Nc2nc3ccc(Br)cc3s2)sc2c(O)cc(=O)[nH]c12	-1	4	0	0	0	0	.	.
COc1ccccc1NS(=O)(=O)c1cccc(NC(=O)c2cc3ccccc3oc2=O)c1	3	5	3	2	0	16*	13*	0
CCC1CCCCN1C(=S)NC(=O)c1cccs1 (stereo not given)	0	0	-1	2	-1	3	.	.
CN(C)C(=O)C(=O)c1c(-c2ccccc2)cc2ccccn12	3	-2	1	1	-1	-4	.	.
CCOC(=O)c1sc(NC(=O)Nc2ccccc2)cc1C	3	6	3	0	0	17*	23*	1
CC(=O)Nc1cccc(-c2csc(Nc3ncccn3)n2)c1	.	5	2	.	1.1*	19*	16*	1
Cc1ccc(NC(=O)N2CCC(c3ccccc3)C2)cc1C (stereo not given)	6	3	3.6*	5.8*	0	15*	19*	1
N#CC1CC(c2ccccc2)Nc2cc(Cl)ccc2N1 (stereo not given)	1	6.0*	0	-2	1	20*	13*	0
O=c1c(-c2ccc3c(c2)OCCO3)coc2cc(O)cc(O)c12	5	4	3	2	0	14*	15*	1
Cc1ccc(S(=O)(=O)N(C)C)cc1NC(=O)c1ccncc1	1	0	0	2	-1	2	.	.
Cn1cc(SCC(=O)Nc2nccs2)c2ccccc21	3	2	4.4*	3	0	20*	14*	0
Cc1nc(C)c(-c2csc(Nc3cccc(O)c3)n2)s1	1	3	1	0	0	23*	14*	1
CC(=O)c1ccc(N=Nc2ccc(N(C)C)cc2)cc1	4	5	3	3	1.0*	13*	12*	1
COc1ccc(N(C)C(=O)c2sc(Cl)nc2C)cc1	-1	-1	0	0	-1	0	.	.
COc1cc2ccccc2cc1C(=O)Nc1ccc(Cl)cn1	7	3	0	1	0	5	.	.
Cc1ccc(Nc2n[nH]c(=S)s2)cc1C	2	3	3.8*	3	-1	18*	11*	1
Fc1ccccc1CN1CCC(Cc2ccccc2)CC1	1	-1	0	-1	0	2	.	.
Cc1csc2nc(CSc3ccc(Cl)cc3)cn12	4	.	.	2	.	.	.	.
Cc1c(/C=N\NC(=O)c2cccc(F)c2)cnn1C	1	4	1	4	-1	15*	4	0
CC1CCc2c(sc(NC(=O)C3CCCO3)c2C#N)C1 (stereo not given)	6	1	3	2	-1	20*	10*	1
COc1ccc(OCc2cc(C(=O)N3CCCCCCC3)no2)c(Cl)c1	3	1	2	2	0	6	.	.
